CYP2C9 activ – increases human cytochrome P450 2C9 activity | activation factor at 5 µM | P11712 | 96,000 tested, 1.4% active | recombinant CYP2C9, luciferin-H conversion, luminescence; hits give high values; factor 1 = untreated enzyme, 0 = blocked | AID 1024;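 active = activation factor of 2 or more for CYP2C9 at a 5 µM dose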;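 also: 0 = sulfaphenazole-blocked wells and 1 = vehicle-only wells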
CYP2C9 inh – blocks human cytochrome P450 2C9 | P11712 | CYP2C9 Supersomes, luciferin-H conversion, luminescence | inhibition, % at 5 µM | 96,000 tested, 20% active;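 active = blocking of liver enzyme CYP2C9 beyond about 50% at 5 µM, limit read from the data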
CD11b adhes inh – blocks human CD11b/CD18 adhesion to fibrinogen; K562 CD11b/CD18 adhesion to fibrinogen, ATPlite luminescence; Mn2+ added to activate the integrin; inhibition, % at 10 µM; 93,000 tested, 0.54% active; AID 1497;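 active = primary inhibition of 50% or more at 10 µM, then 40% or more on retest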
CYP2C19 inhib – human CYP2C19 inhibition; P33261; CYP2C19 Supersomes, luciferin-H EGE luminescence, 30 min; inhibition, % at 5 µM; 96,000 tested, 21% active;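 active = CYP2C19 inhibition above a set limit at 5 µM in the primary screen, cut at about 50% in these data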;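 also: plate controls were negative control wells for no effect and 2.5 mM tranylcypromine positive control for full effect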
CYP2C19 act – increases human CYP2C19 enzyme activity | P33261 | recombinant CYP2C19, luciferin-H EGE luminescence; hits give high values; 0 = fully inhibited enzyme, 1 = untreated enzyme | activation factor at 5 µM | 96,000 tested, under 10 active;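 active = activation factor of at least 2 at 5 µM in the primary screen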;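 also: 0 = wells with 2.5 mM tranylcypromine and 1 = vehicle-only wells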
CD11b adhes enh – enhancers of human CD11b/CD18 binding to fibrinogen | activation, % at 10 µM | K562 CD11b/CD18 adhesion to fibrinogen, ATPlite luminescence | 93,000 tested, 0.07% active;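 active = 10 µM primary screen giving 50% or more activity, confirmed by 40% or more on retest at that dose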
Active calls of the source: *; · = no result given. In the library only some 28% were active in any assay of this set; here they are far more common.

SMILES	CYP2C9 activ	CYP2C9 inh	CD11b adhes inh	CYP2C19 inhib	CYP2C19 act	CD11b adhes enh
O=C(c1ccc2c(c1)OCO2)N1CCC2(CC1)OCCO2	1	-4.8	2.5	88.1*	0.1	0.1
CCOc1ccc2[nH]c(=O)c(CN(CCO)C3(c4nnnn4C4CCCCC4)CCCCC3)cc2c1	0.9	14.8	0.6	6.0	0.9	2.8
Fc1ccccc1N1CCN(Cc2c(F)cccc2F)CC1	0.4	63.4*	2.7	99.7*	0	-3.5
Cc1cc(C(=O)N2CCC3(CC2)OCCO3)cs1	1.1	-8.1	-35.2	74.1*	0.3	-1.0
CSc1ccc(C(=O)C(C)(C)N2CCOCC2)cc1	0.8	23.4	-25.6	92.3*	0.1	13.6
O=C(c1cc(-c2ccccc2)nc2ccccc12)N1CCC2(CC1)OCCO2	0.6	38.2	·	56.6*	0.4	·
CC(Oc1ccc(-c2ccccc2)cc1)C(=O)O (centres undefined)	1	-3.2	3.6	-8.9	1.1	-0.8
Fc1ccccc1N1CCN(Cc2ccc3c(c2)OCO3)CC1	1	4.2	-11.1	27.2	0.7	-4.0
Cc1ccccc1-n1c(O)c(C=NCCN2CCOCC2)c(=O)[nH]c1=O	1.2	-16.0	-27.4	-7.7	1.1	5.1
COc1ccccc1-n1c(O)c(C=Nc2c(C)n(C)n(-c3ccccc3)c2=O)c(=O)[nH]c1=O	1.1	-12.6	2.8	-1.0	1	-2.6
COc1ccc(-n2c(O)c(C=Nc3c(C)n(C)n(-c4ccccc4)c3=O)c(=O)[nH]c2=O)cc1	0.9	7.4	-11.2	-1.7	1	-1.4
CCOC(=O)C1CCN(C(C)C(=O)c2c(C)[nH]c3cc(C)ccc23)CC1 (centres undefined)	0.7	32.1	-5.7	40.0	0.6	1.4
CCOC(=O)CN1C(=O)C2(C(C#N)=C(N)Oc3ccccc32)C(C(=O)OC)=C1C (centres undefined)	1	-4.4	-5.9	15.9	0.8	-0.1
COc1ccc(OP(=O)(Nc2ccccc2)Nc2ccccc2)cc1	0.3	69.3*	31.6	82.7*	0.2	-0.4
O=C(c1cc(Br)ccc1Cl)N1CCC2(CC1)OCCO2	0.5	54.0*	-0.9	97.5*	0	-3.7
COc1ccc(CN2CCN(c3ccccc3F)CC2)cc1O	0.9	8.3	-43.0	74.5*	0.3	-0.6
CCCCCCN=Cc1c(O)n(C)c(=O)n(C)c1=O	1	-2.0	·	2.4	1	·
O=c1[nH]c(CN2CC=C(c3ccccc3)CC2)nc2cc(C(F)(F)F)ccc12	0.2	79.4*	-10.2	39.3	0.6	12.0
OCCN1C2CCC1CC(O)(c1ccc(F)cc1)C2 (centres undefined)	1	-4.8	-12.2	6.6	0.9	0.5
CCc1c(C)nc(N)nc1N1N=C1SCC(N)=O	1.2	-20.2	-34.3	-18.4	1.2	-1.6
Cc1ccc(-n2nc(C)c(C3C(C#N)=C(N)Oc4c3c(=O)oc3ccccc43)c2Cl)cc1 (centres undefined)	0	98.0*	25.6	40.8	0.6	-1.8
COC(=O)CSC1=NP(=S)(SCC(=O)OC)N2CCCC2=C1C#N (centres undefined)	0.7	32.7	4.0	49.1	0.5	1.1
COc1ccccc1N1CCN(Cc2ccc(Cl)cc2Cl)CC1	0.8	23.4	-39.5	56.1*	0.4	-0.8
Cc1ccc2c(CN3CC=C(c4ccccc4)CC3)cc(=O)oc2c1C	·	·	-5.4	·	·	34.1
Cn1ncnc2c(=O)n(C)c(=O)nc1-2	0.2	79.6*	71.4*	94.7*	0.1	-6.0
CCOC(=O)C1SC2(C(F)(F)F)CC1(O)c1c(C)cc(C)nc1O2 (centres undefined)	1	2.7	-11.8	28.2	0.7	140.7
CC(=O)c1c(C)[nH]c(C(=O)N2CCC3(CC2)OCCO3)c1C	1	-0.8	2.3	54.2*	0.5	-1.0
COc1ccc(N=C(C)c2c(O)n(C)c(=O)n(C)c2=O)c(OC)c1	0.8	19.4	6.8	9.8	0.9	-0.2
NCC1(c2ccc3c(c2)OCCO3)CCCC1	0.9	7.5	14.9	-5.2	1.1	-0.6
OC1(c2ccc(F)cc2)CC2CCC(C1)N2Cc1nnnn1C1CCCCC1 (centres undefined)	0.6	43.1	·	50.3*	0.5	·

High-throughput results from PubChem.
